# Compounds without any hit were thinned out: in the full panel of roughly 83,000, 20% have a hit.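 Single-dose data. Exposure time 48 hours. Values below 10 considered active.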 A number with no mark means an inactive call. Calls of active or inactive are those of the source.
# Test system: HCT-116 colon
# Experiment: NCI-60 one-dose screen, 48 h (100 = growth as untreated, 0 = no growth, -100 = all killed)
# Settings: 10 µM unless noted
row,Structure (SMILES),growth
1,CC(C)c1[nH]ncc1-c1nc2ccc3[nH]ncc3c2c2c1CCCC2,12.2%
2,Cc1cc(-c2nnc(/C=C/c3ccc4c(c3)OCO4)o2)n[nH]1,48.1%
3,CCN(CC)CCCCCCCNc1cc(OC)cc2c(C)ccnc12,70.9%
4,CCCc1n(Cc2ccc3ccccc3n2)cc[n+]1Cc1ccc2ccccc2n1,22.9%
5,COc1ccc(/C=C2\N=C(c3cccnc3)N(c3ccccc3)NC2=O)cc1,97.1%
6,COc1ccc(Sc2[nH]c(C=O)c3ccccc23)cc1,61.1%
7,COc1ccc(-n2nc(C(=O)NCC(=O)Nc3nc4cc(OC)ccc4s3)c3ccccc3c2=O)cc1,2.56% (active)
8,CCCCN(CCCC)CCCN=c1nc2c(c(N)n1-c1ccccc1)c(=S)n(-c1ccccc1)c(=S)n2-c1ccccc1,-25% (active)
9,O=C(/C=C/c1ccccc1)C(Br)C(Br)c1ccccc1 (stereo not drawn),-94.2% (active)
10,COc1ccc(Nc2ncccc2C(=O)NCc2cn(Cc3cc(OC)cc(OC)c3)nn2)cc1,94.8%
11,CN(C)c1ccc(C(c2ccccc2)c2ccc(N(C)C)cc2)cc1,80.6%
12,COc1ccc(/C(=C\c2cc(OC)c(OC)c(OC)c2)C(=O)N2CCNCC2)cc1,94.5%
13,CC(=O)c1ccc(Nc2nc(Cl)nc(Oc3c(Cl)cccc3Cl)n2)cc1,84.9%
14,COc1cc2nccc(Oc3ccc(NC(=O)C4(C(=O)Nc5ccc(F)cc5)CC4)cc3)c2cc1Oc1ccc(N)cn1,40.7%
15,N#Cc1nc(-c2ccc(Cl)cc2)cc(-c2ccc(Nc3nc(N4CCCCC4)nc(N4CCCCC4)n3)cc2)c1N,102%
16,Cc1ccccc1CNc1ncnc2[nH]ncc12,100%
17,CN(C)CCOc1nc2c3ccncc3cc(-c3cccc(Cl)c3)c2c2cnccc12,11.4%
18,Cc1ccc(C2CC(c3cccs3)=NN2c2ccc(S(N)(=O)=O)cc2)s1 (stereo not drawn),79.2%
19,CN=C1C=C/C(=N/N=c2/ccn(O)cc2C)C=C1C,90.9%
20,Oc1[nH]c2ccccc2c1/C=c1/ccc2c(c1)N=C(c1ccc(C(F)(F)F)cc1)N=2,39.5%

row,Structure (SMILES),growth
1,Clc1ccc(Nc2ncnc3c2sc2ncccc23)cc1,28%
2,Nc1nc(N)c2cc(Sc3ccc(Cl)cc3)ccc2n1,16.2%
3,CCN(C(=O)Nc1cccc2ccccc12)c1ccccc1,106%
4,CCN(CC)CCCC(C)Nc1cnc(C(=O)Nc2ccc(Cl)c3cccnc23)cn1 (stereo not drawn),-52.4% (active)
5,C/C(=N\NC(=S)Nc1ccccc1)c1ccccn1,6.94% (active)
6,C[C@]12CCc3nc(Nc4ccc(O)cc4)sc3C1=CC[C@@H]1[C@@H]2CC[C@]2(C)/C(=N/NC(N)=S)CC[C@@H]12,-81% (active)
7,CC1(C)C(N(O)C(=O)Nc2ccc(Cl)cc2)N(c2ccc(Cl)cc2)C(=O)N1CC(=O)N/N=C/C=C/c1ccc([N+](=O)[O-])o1 (stereo not drawn),-98.1% (active)
8,COc1ccc(C(=O)c2c(N)nc3n2CCCC3)cc1OC,91.9%
9,Fc1ccc2c(CN3CCO[C@H](COc4cccc(Cl)c4)C3)c[nH]c2c1,28.8%
10,CC(=O)c1c(C)nc(-c2cc(C)cc(Cl)c2)nc1-c1cccc(Oc2ccccc2)c1,30.5%
11,FC(F)(F)c1ccc(/C=N/Nc2nnc3n2N=C(c2ccc(Cl)cc2)CS3)cc1,32.8%
12,O=C1/C(=C\c2cccn2C(=O)c2ccccc2)c2ccccc2N1c1c(Cl)cccc1Cl,30.5%
13,Cc1ccc(S(=O)(=O)NC(CCC(=O)Nc2ccc(Cl)cc2)C(=O)Nc2ccc(Cl)cc2)cc1 (stereo not drawn),23.8%
14,CNC(=O)c1cc(Oc2ccc(NC(=O)c3nc(S(C)(=O)=O)n(C)c3-c3ccc(F)cc3)cc2)ccn1,64.2%
15,Nc1c(C(=O)c2ccc(Br)cc2)sc2nc3c(cc12)CCCC3,98.5%
16,CCCCn1cnc(-c2cc(-c3ccccc3)cc(C(F)(F)F)c2)n1,96.7%
17,COCCCNCC(=O)Nc1c(C)cccc1C,110%
18,COc1ccc(/C(=C\c2ccc3c(c2)OCO3)C(=O)Nc2nc3ccccc3s2)cc1,85.4%
19,COc1ccc2[nH]c(O)c(/C=c3/ccc4c(c3)N=C(c3ccc(C(F)(F)F)cc3)N=4)c2c1,56%

# Test system: HCC-2998 colon
# Experiment: as above
# Settings: 10 µM unless noted
row,Structure (SMILES),growth
1,CC(C)c1[nH]ncc1-c1nc2ccc3[nH]ncc3c2c2c1CCCC2,53.5%
2,Cc1cc(-c2nnc(/C=C/c3ccc4c(c3)OCO4)o2)n[nH]1,75.8%
3,CCN(CC)CCCCCCCNc1cc(OC)cc2c(C)ccnc12,90.9%
4,CCCc1n(Cc2ccc3ccccc3n2)cc[n+]1Cc1ccc2ccccc2n1,26.2%
5,COc1ccc(/C=C2\N=C(c3cccnc3)N(c3ccccc3)NC2=O)cc1,99.7%
6,COc1ccc(Sc2[nH]c(C=O)c3ccccc23)cc1,16.3%
7,COc1ccc(-n2nc(C(=O)NCC(=O)Nc3nc4cc(OC)ccc4s3)c3ccccc3c2=O)cc1,55.8%
8,CCCCN(CCCC)CCCN=c1nc2c(c(N)n1-c1ccccc1)c(=S)n(-c1ccccc1)c(=S)n2-c1ccccc1,-91.5% (active)
9,O=C(/C=C/c1ccccc1)C(Br)C(Br)c1ccccc1 (stereo not drawn),51.8%
10,COc1ccc(Nc2ncccc2C(=O)NCc2cn(Cc3cc(OC)cc(OC)c3)nn2)cc1,103%
11,CN(C)c1ccc(C(c2ccccc2)c2ccc(N(C)C)cc2)cc1,95.7%
12,COc1ccc(/C(=C\c2cc(OC)c(OC)c(OC)c2)C(=O)N2CCNCC2)cc1,104%
13,CC(=O)c1ccc(Nc2nc(Cl)nc(Oc3c(Cl)cccc3Cl)n2)cc1,106%
14,COc1cc2nccc(Oc3ccc(NC(=O)C4(C(=O)Nc5ccc(F)cc5)CC4)cc3)c2cc1Oc1ccc(N)cn1,72%
15,N#Cc1nc(-c2ccc(Cl)cc2)cc(-c2ccc(Nc3nc(N4CCCCC4)nc(N4CCCCC4)n3)cc2)c1N,112%
16,Cc1ccccc1CNc1ncnc2[nH]ncc12,105%
17,CN(C)CCOc1nc2c3ccncc3cc(-c3cccc(Cl)c3)c2c2cnccc12,45%
18,Cc1ccc(C2CC(c3cccs3)=NN2c2ccc(S(N)(=O)=O)cc2)s1 (stereo not drawn),103%
19,CN=C1C=C/C(=N/N=c2/ccn(O)cc2C)C=C1C,91.7%
20,Oc1[nH]c2ccccc2c1/C=c1/ccc2c(c1)N=C(c1ccc(C(F)(F)F)cc1)N=2,61.4%

row,Structure (SMILES),growth
1,Clc1ccc(Nc2ncnc3c2sc2ncccc23)cc1,61.9%
2,Nc1nc(N)c2cc(Sc3ccc(Cl)cc3)ccc2n1,6.07% (active)
3,CCN(C(=O)Nc1cccc2ccccc12)c1ccccc1,103%
4,CCN(CC)CCCC(C)Nc1cnc(C(=O)Nc2ccc(Cl)c3cccnc23)cn1 (stereo not drawn),32.6%
5,C/C(=N\NC(=S)Nc1ccccc1)c1ccccn1,48.1%
6,C[C@]12CCc3nc(Nc4ccc(O)cc4)sc3C1=CC[C@@H]1[C@@H]2CC[C@]2(C)/C(=N/NC(N)=S)CC[C@@H]12,-18.2% (active)
7,CC1(C)C(N(O)C(=O)Nc2ccc(Cl)cc2)N(c2ccc(Cl)cc2)C(=O)N1CC(=O)N/N=C/C=C/c1ccc([N+](=O)[O-])o1 (stereo not drawn),-90.6% (active)
8,COc1ccc(C(=O)c2c(N)nc3n2CCCC3)cc1OC,114%
9,Fc1ccc2c(CN3CCO[C@H](COc4cccc(Cl)c4)C3)c[nH]c2c1,96.9%
10,CC(=O)c1c(C)nc(-c2cc(C)cc(Cl)c2)nc1-c1cccc(Oc2ccccc2)c1,77.6%
11,FC(F)(F)c1ccc(/C=N/Nc2nnc3n2N=C(c2ccc(Cl)cc2)CS3)cc1,98.7%
12,O=C1/C(=C\c2cccn2C(=O)c2ccccc2)c2ccccc2N1c1c(Cl)cccc1Cl,83.8%
13,Cc1ccc(S(=O)(=O)NC(CCC(=O)Nc2ccc(Cl)cc2)C(=O)Nc2ccc(Cl)cc2)cc1 (stereo not drawn),23.5%
14,CNC(=O)c1cc(Oc2ccc(NC(=O)c3nc(S(C)(=O)=O)n(C)c3-c3ccc(F)cc3)cc2)ccn1,93.8%
15,Nc1c(C(=O)c2ccc(Br)cc2)sc2nc3c(cc12)CCCC3,99.6%
16,CCCCn1cnc(-c2cc(-c3ccccc3)cc(C(F)(F)F)c2)n1,108%
17,COCCCNCC(=O)Nc1c(C)cccc1C,122%
18,COc1ccc(/C(=C\c2ccc3c(c2)OCO3)C(=O)Nc2nc3ccccc3s2)cc1,109%
19,COc1ccc2[nH]c(O)c(/C=c3/ccc4c(c3)N=C(c3ccc(C(F)(F)F)cc3)N=4)c2c1,97.7%

# Source: PubChem BioAssay (NCI)
